Measured values from PubChem BioAssay (NCI).
About 83,000 compounds went through this panel and 20% of them were active in at least one assay; those are over-represented in the sample as a whole.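 Assay: single dose, 48 h. Readout: percent growth (0 = no net growth; negative = cell death). Active: <10.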 The source made the active and inactive calls.

Legend:
Experiment in all cases: NCI-60 one-dose screen, 48 h (100 = growth as untreated, 0 = no growth, -100 = all killed)
Details in all cases: 10 µM unless noted
HCT-15 colon = system: HCT-15 colon
HT29 colon = system: HT29 colon
SNB-75 CNS = system: SNB-75 CNS
SNB-19 CNS = system: SNB-19 CNS
U251 CNS = system: U251 CNS
SK-MEL-5 melanoma = system: SK-MEL-5 melanoma
UACC-62 melanoma = system: UACC-62 melanoma
LOX IMVI melanoma = system: LOX IMVI melanoma
SK-MEL-28 melanoma = system: SK-MEL-28 melanoma
SK-MEL-2 melanoma = system: SK-MEL-2 melanoma
EKVX NSCLC = system: EKVX NSCLC
SN12C renal = system: SN12C renal
UO-31 renal = system: UO-31 renal
TK-10 renal = system: TK-10 renal
ACHN renal = system: ACHN renal
CAKI-1 renal = system: CAKI-1 renal
CCRF-CEM leukemia = system: CCRF-CEM leukemia
MOLT-4 leukemia = system: MOLT-4 leukemia
A498 renal = system: A498 renal

Measured: growth

O=[N+]([O-])c1ccc2c(c1)Cc1cc(F)ccc1-2
inactive: HCT-15 colon 97.1% | HT29 colon 95.6% | SNB-75 CNS 92.1% | SNB-19 CNS 92.5% | U251 CNS 93.1% | SK-MEL-5 melanoma 86.4% | UACC-62 melanoma 85.2% | LOX IMVI melanoma 103% | SK-MEL-28 melanoma 107% | SK-MEL-2 melanoma 126% | EKVX NSCLC 68.7% | SN12C renal 99% | UO-31 renal 88.8% | TK-10 renal 96.8% | ACHN renal 103% | CAKI-1 renal 96.4% | CCRF-CEM leukemia 81.9% | MOLT-4 leukemia 94.1%

Cc1ccc(C(SCC(N)C(=O)O)(c2ccccc2)c2ccc(C)cc2)cc1 (stereo not drawn)
active: HT29 colon 1.66% | U251 CNS 7.96% | SK-MEL-2 melanoma -24.4% | CCRF-CEM leukemia 6.28%
inactive: HCT-15 colon 20.1% | SNB-75 CNS 16.8% | SNB-19 CNS 36.5% | SK-MEL-5 melanoma 16.7% | UACC-62 melanoma 13.6% | LOX IMVI melanoma 41.7% | SK-MEL-28 melanoma 30% | EKVX NSCLC 43.1% | SN12C renal 29.9% | UO-31 renal 38.6% | TK-10 renal 60.7% | ACHN renal 56.3% | A498 renal 29% | MOLT-4 leukemia 13.8%

CCNc1ncnc2c1cnn2C1CCCO1 (stereo not drawn)
inactive: HCT-15 colon 106% | HT29 colon 119% | SNB-75 CNS 89.4% | SNB-19 CNS 105% | U251 CNS 107% | SK-MEL-5 melanoma 105% | UACC-62 melanoma 107% | LOX IMVI melanoma 111% | SK-MEL-28 melanoma 107% | SK-MEL-2 melanoma 116% | EKVX NSCLC 115% | SN12C renal 103% | UO-31 renal 86% | TK-10 renal 116% | ACHN renal 104% | CAKI-1 renal 101% | MOLT-4 leukemia 92.3%

O=C1c2cccc3cccc(c23)C(=O)N1CCCCCN1CCN(CCCCCOc2ccc(-c3nc4ccc(N5CCOCC5)cc4[nH]3)cc2)CC1
inactive: HCT-15 colon 80.4% | HT29 colon 44.3% | SNB-75 CNS 112% | SNB-19 CNS 129% | U251 CNS 99.6% | SK-MEL-5 melanoma 96.7% | UACC-62 melanoma 75% | LOX IMVI melanoma 56.4% | SK-MEL-28 melanoma 95.7% | SK-MEL-2 melanoma 87.4% | EKVX NSCLC 105% | SN12C renal 108% | TK-10 renal 106% | ACHN renal 111% | CAKI-1 renal 59.4% | A498 renal 117%
active: UO-31 renal 4.03% | CCRF-CEM leukemia -17.9% | MOLT-4 leukemia -54.4%

O=C1c2ccccc2C(=O)c2c1ccc1[nH]c(-c3cccs3)nc21
inactive: HCT-15 colon 89.8% | HT29 colon 107% | SNB-75 CNS 98.9% | SNB-19 CNS 100% | U251 CNS 72.7% | SK-MEL-5 melanoma 85% | UACC-62 melanoma 85.5% | LOX IMVI melanoma 79.2% | SK-MEL-28 melanoma 127% | SK-MEL-2 melanoma 107% | EKVX NSCLC 71.7% | SN12C renal 73.4% | UO-31 renal 58.6% | TK-10 renal 87.3% | ACHN renal 66.5% | CAKI-1 renal 82% | A498 renal 96.5% | CCRF-CEM leukemia 88.4% | MOLT-4 leukemia 70.1%

CN(C)C(=S)N=Nc1c(O)[nH]c2ccccc12
inactive: HCT-15 colon 31.7% | HT29 colon 28.7% | SNB-75 CNS 48.4% | SNB-19 CNS 18.3% | U251 CNS 17% | LOX IMVI melanoma 14% | SK-MEL-28 melanoma 37.5% | EKVX NSCLC 14.8% | SN12C renal 25.1% | TK-10 renal 28.9% | ACHN renal 16.9%
active: SK-MEL-5 melanoma 4.77% | UACC-62 melanoma -16.9% | SK-MEL-2 melanoma -12.6% | UO-31 renal -19.1% | A498 renal 1.31% | CCRF-CEM leukemia -11.6% | MOLT-4 leukemia -12.4%

O=C(CCN1C(=O)/C(=C/c2ccc(Cl)cc2)SC1=S)NCCCN1CCOCC1
inactive: HCT-15 colon 98% | HT29 colon 105% | SNB-75 CNS 92.4% | SNB-19 CNS 101% | U251 CNS 102% | SK-MEL-5 melanoma 97.5% | UACC-62 melanoma 92.4% | LOX IMVI melanoma 99.7% | SK-MEL-28 melanoma 100% | SK-MEL-2 melanoma 106% | EKVX NSCLC 90.9% | SN12C renal 98.5% | UO-31 renal 84.9% | TK-10 renal 110% | ACHN renal 91.4% | CAKI-1 renal 94.4% | A498 renal 106% | CCRF-CEM leukemia 103% | MOLT-4 leukemia 102%

O=C1c2ccccc2C(=O)c2c(N=Nc3[nH]c(=S)[nH]c3O)cccc21
active: HT29 colon 9.93% | SNB-75 CNS -20.2% | A498 renal -6.1%
inactive: HCT-15 colon 23.2% | SNB-19 CNS 28.9% | U251 CNS 12.8% | SK-MEL-5 melanoma 13.8% | UACC-62 melanoma 32.5% | LOX IMVI melanoma 34.1% | SK-MEL-28 melanoma 52% | SK-MEL-2 melanoma 24.4% | EKVX NSCLC 41.6% | SN12C renal 35.3% | UO-31 renal 26.9% | TK-10 renal 54.1% | ACHN renal 41.4% | CAKI-1 renal 20.6% | MOLT-4 leukemia 16%

C#CCOc1ccc2ncnc(Nc3cccc(CNC(=O)C=C)c3)c2c1
inactive: HCT-15 colon 104% [8.25 µM] | HT29 colon 108% [8.25 µM] | SNB-75 CNS 88.6% [8.25 µM] | SNB-19 CNS 98.1% [8.25 µM] | U251 CNS 94.6% [8.25 µM] | SK-MEL-5 melanoma 96% [8.25 µM] | UACC-62 melanoma 99.6% [8.25 µM] | LOX IMVI melanoma 97.3% [8.25 µM] | SK-MEL-28 melanoma 97.5% [8.25 µM] | SK-MEL-2 melanoma 104% [8.25 µM] | EKVX NSCLC 98.6% [8.25 µM] | SN12C renal 95.5% [8.25 µM] | UO-31 renal 82.3% [8.25 µM] | TK-10 renal 91.5% [8.25 µM] | ACHN renal 95.8% [8.25 µM] | CAKI-1 renal 96.3% [8.25 µM] | A498 renal 58.8% [8.25 µM] | CCRF-CEM leukemia 111% [8.25 µM] | MOLT-4 leukemia 100% [8.25 µM]

O=C(COc1cccc(/C=C2\COc3ccc(Cl)cc3C2=O)c1)c1ccc(Cl)cc1
inactive: HCT-15 colon 82% | HT29 colon 97.7% | SNB-75 CNS 67.8% | SNB-19 CNS 90.5% | U251 CNS 87.5% | SK-MEL-5 melanoma 94.3% | UACC-62 melanoma 80.9% | LOX IMVI melanoma 76.1% | SK-MEL-28 melanoma 119% | SK-MEL-2 melanoma 54.2% | EKVX NSCLC 101% | SN12C renal 97.3% | UO-31 renal 69.3% | TK-10 renal 98.4% | ACHN renal 91% | CAKI-1 renal 84.2% | A498 renal 111% | MOLT-4 leukemia 41.2%
active: CCRF-CEM leukemia 2.99%

O=C1/C(=C/N2N=C(c3ccc4ccccc4c3)CC2c2ccccc2O)SC(=S)N1c1cccnc1 (stereo not drawn)
inactive: HCT-15 colon 12.4% | HT29 colon 10.7% | SNB-19 CNS 40.1% | U251 CNS 16.1% | SK-MEL-5 melanoma 64% | UACC-62 melanoma 66.2% | LOX IMVI melanoma 27.5% | SK-MEL-28 melanoma 78.6% | SK-MEL-2 melanoma 100% | EKVX NSCLC 43.2% | SN12C renal 39.5% | UO-31 renal 11.6% | TK-10 renal 60.1% | ACHN renal 43.6% | CAKI-1 renal 41.9% | A498 renal 14.3% | MOLT-4 leukemia 19.2%
active: SNB-75 CNS -4.45%

COC(=O)c1cccc(NC(=O)c2ccc(-c3cccc(N)c3)o2)c1
inactive: HCT-15 colon 96.6% | HT29 colon 107% | SNB-75 CNS 93.2% | SNB-19 CNS 95.5% | U251 CNS 104% | SK-MEL-5 melanoma 81.8% | UACC-62 melanoma 91.4% | LOX IMVI melanoma 99.6% | SK-MEL-28 melanoma 102% | SK-MEL-2 melanoma 98.3% | EKVX NSCLC 94.5% | SN12C renal 94% | UO-31 renal 83% | TK-10 renal 125% | ACHN renal 102% | CAKI-1 renal 91.3% | A498 renal 105% | CCRF-CEM leukemia 71.7% | MOLT-4 leukemia 85.9%

C(=C\c1nccc2c1[nH]c1ccccc12)/c1ccccc1
active: HT29 colon 1.31% | SNB-75 CNS -20.1% | SK-MEL-5 melanoma 2.59% | CAKI-1 renal -8.56%
inactive: HCT-15 colon 18.7% | SNB-19 CNS 35% | U251 CNS 15.1% | UACC-62 melanoma 39.3% | LOX IMVI melanoma 25.5% | SK-MEL-28 melanoma 49.6% | SK-MEL-2 melanoma 37.4% | EKVX NSCLC 38.3% | SN12C renal 46.2% | UO-31 renal 13.2% | TK-10 renal 34% | ACHN renal 35.6% | A498 renal 40.4% | MOLT-4 leukemia 49.1%

COc1cc(/C=C/C(=O)Nc2cccnc2Nc2ccc(F)cc2)cc(OC)c1OC
inactive: HCT-15 colon 99% | HT29 colon 91.2% | SNB-75 CNS 97% | SNB-19 CNS 91.1% | U251 CNS 70.8% | SK-MEL-5 melanoma 95.8% | UACC-62 melanoma 94.7% | LOX IMVI melanoma 100% | SK-MEL-28 melanoma 103% | SK-MEL-2 melanoma 68.4% | EKVX NSCLC 92.5% | SN12C renal 109% | UO-31 renal 89.2% | TK-10 renal 103% | ACHN renal 102% | CAKI-1 renal 88.6% | CCRF-CEM leukemia 85% | MOLT-4 leukemia 87.5%

CC(C)CSc1nc(N)nc2c1ncn2C1OC(CO)C(O)C1O (stereo not drawn)
inactive: HCT-15 colon 92.7% | HT29 colon 103% | SNB-75 CNS 101% | SNB-19 CNS 104% | U251 CNS 101% | SK-MEL-5 melanoma 96.5% | UACC-62 melanoma 92.8% | LOX IMVI melanoma 95.3% | SK-MEL-28 melanoma 112% | SK-MEL-2 melanoma 111% | EKVX NSCLC 93.2% | SN12C renal 94% | UO-31 renal 95.2% | TK-10 renal 107% | ACHN renal 94.6% | CAKI-1 renal 82.8% | CCRF-CEM leukemia 102% | MOLT-4 leukemia 110%

Nc1ccc(-c2cc3c(Nc4ccc(Oc5cccc(C(F)(F)F)c5)c(Cl)c4)ncnc3s2)cc1
inactive: HCT-15 colon 44.6% | HT29 colon 64% | SNB-75 CNS 78.1% | SNB-19 CNS 89.8% | U251 CNS 79% | SK-MEL-5 melanoma 70.9% | UACC-62 melanoma 81.9% | LOX IMVI melanoma 50.1% | SK-MEL-28 melanoma 83.1% | SK-MEL-2 melanoma 88.1% | EKVX NSCLC 54.8% | SN12C renal 57.3% | UO-31 renal 47.3% | TK-10 renal 90.3% | ACHN renal 60.5% | CAKI-1 renal 60.3% | A498 renal 89.5% | MOLT-4 leukemia 48.2%
